Measured values published in PMC11006913.

Legend:
Assay in all cases: PBM; 200 nM protein, PBS
Settings in all cases: dsDNA, one strand shown
HOXA4 [1] = target: HOXA4 (Homo sapiens, UniProt Q00056 201-287, W262R)
HOXA4 [2] = target: HOXA4 (Homo sapiens, UniProt Q00056 201-287, R217L)
ALX3 [3] = target: ALX3 (Homo sapiens, UniProt O95076 139-225, N203Q)
HOXA4 [4] = target: HOXA4 (Homo sapiens, UniProt Q00056 201-287)
ALX3 [5] = target: ALX3 (Homo sapiens, UniProt O95076 139-225)
PROP1 [6] = target: PROP1 (Homo sapiens, UniProt O75360 56-141)
Sequence of PROP1 (Homo sapiens, UniProt O75360 56-141) (O75360 56-141): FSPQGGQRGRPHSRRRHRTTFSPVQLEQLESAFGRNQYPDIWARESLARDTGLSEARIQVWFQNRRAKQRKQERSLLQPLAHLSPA

PROP1 [7] = target: PROP1 (Homo sapiens, UniProt O75360 56-141, R99H)
Sequence of PROP1 (Homo sapiens, UniProt O75360 56-141, R99H) (O75360 56-141 R99H): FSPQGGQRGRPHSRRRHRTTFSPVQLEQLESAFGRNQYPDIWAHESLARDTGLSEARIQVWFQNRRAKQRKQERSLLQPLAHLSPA

ALX3 [8] = target: ALX3 (Homo sapiens, UniProt O95076 139-225, L168Q)
Sequence of ALX3 (Homo sapiens, UniProt O95076 139-225, L168Q) (O95076 139-225 L168Q): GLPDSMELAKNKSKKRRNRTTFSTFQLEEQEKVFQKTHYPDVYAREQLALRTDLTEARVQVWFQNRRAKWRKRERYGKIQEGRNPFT

ALX3 [9] = target: ALX3 (Homo sapiens, UniProt O95076 139-225, L168V)
Sequence of ALX3 (Homo sapiens, UniProt O95076 139-225, L168V) (O95076 139-225 L168V): as the sequence (O95076 139-225 L168Q) above, with Q30V counted along it

PROP1 [10] = target: PROP1 (Homo sapiens, UniProt O75360 56-141, F88S)
Sequence of PROP1 (Homo sapiens, UniProt O75360 56-141, F88S) (O75360 56-141 F88S): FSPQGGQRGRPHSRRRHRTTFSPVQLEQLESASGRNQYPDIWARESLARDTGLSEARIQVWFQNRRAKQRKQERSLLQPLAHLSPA

HOXA4 [11] = target: HOXA4 (Homo sapiens, UniProt Q00056 201-287, W262F)
Sequence of HOXA4 (Homo sapiens, UniProt Q00056 201-287, W262F) (Q00056 201-287 W262F): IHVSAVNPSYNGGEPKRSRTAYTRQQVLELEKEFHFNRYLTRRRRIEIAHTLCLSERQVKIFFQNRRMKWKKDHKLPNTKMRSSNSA

ALX3 [12] = target: ALX3 (Homo sapiens, UniProt O95076 139-225, N203S)
Sequence of ALX3 (Homo sapiens, UniProt O95076 139-225, N203S) (O95076 139-225 N203S): as the sequence (O95076 139-225 L168Q) above, with Q30L, N65S counted along it

HOXA2 [13] = target: HOXA2 (Homo sapiens, UniProt O43364 129-215, R185T)
Sequence of HOXA2 (Homo sapiens, UniProt O43364 129-215, R185T) (O43364 129-215 R185T): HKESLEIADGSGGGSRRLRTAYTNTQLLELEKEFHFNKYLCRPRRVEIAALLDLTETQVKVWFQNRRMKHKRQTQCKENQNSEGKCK

HOXA2 [14] = target: HOXA2 (Homo sapiens, UniProt O43364 129-215, R185K)
Sequence of HOXA2 (Homo sapiens, UniProt O43364 129-215, R185K) (O43364 129-215 R185K): as the sequence (O43364 129-215 R185T) above, with T57K counted along it

VAX1 [15] = target: VAX1 (Homo sapiens, UniProt Q5SQQ9 86-172)
Sequence of VAX1 (Homo sapiens, UniProt Q5SQQ9 86-172) (Q5SQQ9 86-172): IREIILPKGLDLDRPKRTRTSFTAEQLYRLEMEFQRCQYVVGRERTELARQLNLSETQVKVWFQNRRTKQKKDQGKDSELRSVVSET

VAX1 [16] = target: VAX1 (Homo sapiens, UniProt Q5SQQ9 86-172, T142I)
Sequence of VAX1 (Homo sapiens, UniProt Q5SQQ9 86-172, T142I) (Q5SQQ9 86-172 T142I): as the sequence (Q5SQQ9 86-172) above, with T57I counted along it

HOXA2 [17] = target: HOXA2 (Homo sapiens, UniProt O43364 129-215, Y150S)
Sequence of HOXA2 (Homo sapiens, UniProt O43364 129-215, Y150S) (O43364 129-215 Y150S): as the sequence (O43364 129-215 R185T) above, with Y22S, T57R counted along it

HOXA2 [18] = target: HOXA2 (Homo sapiens, UniProt O43364 129-215)
Sequence of HOXA2 (Homo sapiens, UniProt O43364 129-215) (O43364 129-215): as the sequence (O43364 129-215 R185T) above, with T57R counted along it

VAX1 [19] = target: VAX1 (Homo sapiens, UniProt Q5SQQ9 86-172, K157R)
Sequence of VAX1 (Homo sapiens, UniProt Q5SQQ9 86-172, K157R) (Q5SQQ9 86-172 K157R): as the sequence (Q5SQQ9 86-172) above, with K72R counted along it

HOXB6 [20] = target: HOXB6 (Homo sapiens, UniProt P17509 132-218, K202E)
Sequence of HOXB6 (Homo sapiens, UniProt P17509 132-218, K202E) (P17509 132-218 K202E): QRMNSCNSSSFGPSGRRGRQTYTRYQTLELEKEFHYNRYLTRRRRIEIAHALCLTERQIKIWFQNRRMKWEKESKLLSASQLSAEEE

HOXB6 [21] = target: HOXB6 (Homo sapiens, UniProt P17509 132-218)
Sequence of HOXB6 (Homo sapiens, UniProt P17509 132-218) (P17509 132-218): as the sequence (P17509 132-218 K202E) above, with E71K counted along it

HOXD13 = HOXD13 (Homo sapiens, UniProt P35453 263-343)
Sequence of HOXD13 (P35453 263-343): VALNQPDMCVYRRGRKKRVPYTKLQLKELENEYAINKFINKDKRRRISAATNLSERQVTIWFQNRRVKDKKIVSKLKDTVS

Sequence of HOXA4 (Homo sapiens, UniProt Q00056 201-287, R217L) (Q00056 201-287 R217L): as the sequence (Q00056 201-287 W262F) above, with R17L, F62W counted along it
Sequence of HOXA4 (Homo sapiens, UniProt Q00056 201-287, W262R) (Q00056 201-287 W262R): as the sequence (Q00056 201-287 W262F) above, with F62R counted along it
Sequence of HOXA4 (Homo sapiens, UniProt Q00056 201-287) (Q00056 201-287): as the sequence (Q00056 201-287 W262F) above, with F62W counted along it
Sequence of ALX3 (Homo sapiens, UniProt O95076 139-225, N203Q) (O95076 139-225 N203Q): as the sequence (O95076 139-225 L168Q) above, with Q30L, N65Q counted along it
Sequence of ALX3 (Homo sapiens, UniProt O95076 139-225) (O95076 139-225): as the sequence (O95076 139-225 L168Q) above, with Q30L counted along it

## CCCAGACC
HOXA4 [1]
  binding signal: 9.9 upbm affinity estimate (log intensity, higher = more binding, comparable within an allelic series)
HOXA4 [2]
  binding signal: 9.76 upbm affinity estimate (log intensity, higher = more binding, comparable within an allelic series)
ALX3 [3]
  binding signal: 7.81 upbm affinity estimate (log intensity, higher = more binding, comparable within an allelic series)
HOXA4 [4]
  binding signal: 9.51 upbm affinity estimate (log intensity, higher = more binding, comparable within an allelic series)
ALX3 [5]
  binding signal: 7.71 upbm affinity estimate (log intensity, higher = more binding, comparable within an allelic series)
PROP1 [6]
  binding signal: 6.45 upbm affinity estimate (log intensity, higher = more binding, comparable within an allelic series)
PROP1 [7]
  binding signal: 6.71 upbm affinity estimate (log intensity, higher = more binding, comparable within an allelic series)
ALX3 [8]
  binding signal: 7.78 upbm affinity estimate (log intensity, higher = more binding, comparable within an allelic series)
ALX3 [9]
  binding signal: 7.7 upbm affinity estimate (log intensity, higher = more binding, comparable within an allelic series)
PROP1 [10]
  binding signal: 6.48 upbm affinity estimate (log intensity, higher = more binding, comparable within an allelic series)
HOXA4 [11]
  binding signal: 9.84 upbm affinity estimate (log intensity, higher = more binding, comparable within an allelic series)
ALX3 [12]
  binding signal: 7.84 upbm affinity estimate (log intensity, higher = more binding, comparable within an allelic series)

## CCCCCCGA
HOXA4 [1]
  binding signal: 9.72 upbm affinity estimate (log intensity, higher = more binding, comparable within an allelic series)
HOXA4 [2]
  binding signal: 9.69 upbm affinity estimate (log intensity, higher = more binding, comparable within an allelic series)
ALX3 [3]
  binding signal: 7.7 upbm affinity estimate (log intensity, higher = more binding, comparable within an allelic series)
HOXA4 [4]
  binding signal: 9.77 upbm affinity estimate (log intensity, higher = more binding, comparable within an allelic series)
ALX3 [5]
  binding signal: 7.94 upbm affinity estimate (log intensity, higher = more binding, comparable within an allelic series)
ALX3 [8]
  binding signal: 7.67 upbm affinity estimate (log intensity, higher = more binding, comparable within an allelic series)
ALX3 [9]
  binding signal: 7.65 upbm affinity estimate (log intensity, higher = more binding, comparable within an allelic series)
HOXA4 [11]
  binding signal: 9.57 upbm affinity estimate (log intensity, higher = more binding, comparable within an allelic series)
ALX3 [12]
  binding signal: 7.71 upbm affinity estimate (log intensity, higher = more binding, comparable within an allelic series)

## CATCCCCC
HOXA4 [1]
  binding signal: 9.63 upbm affinity estimate (log intensity, higher = more binding, comparable within an allelic series)
HOXA4 [2]
  binding signal: 9.8 upbm affinity estimate (log intensity, higher = more binding, comparable within an allelic series)
HOXA4 [4]
  binding signal: 9.66 upbm affinity estimate (log intensity, higher = more binding, comparable within an allelic series)
PROP1 [6]
  binding signal: 6.77 upbm affinity estimate (log intensity, higher = more binding, comparable within an allelic series)
PROP1 [7]
  binding signal: 6.66 upbm affinity estimate (log intensity, higher = more binding, comparable within an allelic series)
PROP1 [10]
  binding signal: 6.11 upbm affinity estimate (log intensity, higher = more binding, comparable within an allelic series)
HOXA4 [11]
  binding signal: 9.58 upbm affinity estimate (log intensity, higher = more binding, comparable within an allelic series)

## TAATGAGA
HOXA4 [1]
  binding signal: 10.5 upbm affinity estimate (log intensity, higher = more binding, comparable within an allelic series)
HOXA2 [13]
  binding signal: 12.9 upbm affinity estimate (log intensity, higher = more binding, comparable within an allelic series)
HOXA4 [2]
  binding signal: 11.8 upbm affinity estimate (log intensity, higher = more binding, comparable within an allelic series)
HOXA2 [14]
  binding signal: 13.3 upbm affinity estimate (log intensity, higher = more binding, comparable within an allelic series)
HOXA4 [4]
  binding signal: 13.6 upbm affinity estimate (log intensity, higher = more binding, comparable within an allelic series)
VAX1 [15]
  binding signal: 13.2 upbm affinity estimate (log intensity, higher = more binding, comparable within an allelic series)
VAX1 [16]
  binding signal: 12.7 upbm affinity estimate (log intensity, higher = more binding, comparable within an allelic series)
HOXA2 [17]
  binding signal: 10.8 upbm affinity estimate (log intensity, higher = more binding, comparable within an allelic series)
HOXA4 [11]
  binding signal: 11.5 upbm affinity estimate (log intensity, higher = more binding, comparable within an allelic series)
HOXA2 [18]
  binding signal: 12.5 upbm affinity estimate (log intensity, higher = more binding, comparable within an allelic series)
VAX1 [19]
  binding signal: 12.8 upbm affinity estimate (log intensity, higher = more binding, comparable within an allelic series)

## GAAGGGGA
HOXA4 [1]
  binding signal: 9.88 upbm affinity estimate (log intensity, higher = more binding, comparable within an allelic series)
HOXA4 [2]
  binding signal: 9.89 upbm affinity estimate (log intensity, higher = more binding, comparable within an allelic series)
HOXA4 [4]
  binding signal: 9.82 upbm affinity estimate (log intensity, higher = more binding, comparable within an allelic series)
HOXA4 [11]
  binding signal: 10 upbm affinity estimate (log intensity, higher = more binding, comparable within an allelic series)

## GCCCCCAC
HOXA4 [1]
  binding signal: 9.79 upbm affinity estimate (log intensity, higher = more binding, comparable within an allelic series)
HOXB6 [20]
  binding signal: 9.03 upbm affinity estimate (log intensity, higher = more binding, comparable within an allelic series)
HOXA4 [2]
  binding signal: 9.73 upbm affinity estimate (log intensity, higher = more binding, comparable within an allelic series)
HOXA4 [4]
  binding signal: 9.63 upbm affinity estimate (log intensity, higher = more binding, comparable within an allelic series)
HOXA4 [11]
  binding signal: 9.84 upbm affinity estimate (log intensity, higher = more binding, comparable within an allelic series)
HOXB6 [21]
  binding signal: 8.92 upbm affinity estimate (log intensity, higher = more binding, comparable within an allelic series)

## GAGTAATA
HOXD13
  binding signal: 10.9 upbm affinity estimate (log intensity, higher = more binding, comparable within an allelic series)
